# Measured values: the supplement of paper PMC8728848
# Many of the other results were omitted from the sample, so the strongest signals are more common in it than they were.
# Tests used:
# Test in all cases: glycan array binding signal (z-score within array); higher = stronger binding
# Details in all cases: glycan notation: IUPAC condensed, linker removed
# [1] = molecular target: Fuc(a1-2)Gal(b1-4)[Fuc(a1-3)]GlcNAc(b1-2)[Fuc(a1-2)Gal(b1-4)[Fuc(a1-3)]GlcNAc(b1-4)]Man(a1-3)[Fuc(a1-2)Gal(b1-4)[Fuc(a1-3)]GlcNAc(b1-2)Man(a1-6)]Man(b1-4)GlcNAc(b1-4)GlcNAc
# How it was run: (§1)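 Columns mapping to the same glycan were averaged after glycan names were converted to IUPAC-condensed notation. The data come from 3228 arrays in the Consortium for Functional Glycomics database, limited to those with an available protein sequence. Binding is reported as a within-array Z-score averaged across arrays of one protein sequence and across linkers.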
# [2] = molecular target: Fuc(a1-2)[Gal(a1-3)]Gal(b1-3)GalNAc(b1-3)Gal(a1-4)Gal(b1-4)Glc
# How it was run: as §1
# [3] = molecular target: Fuc(a1-2)[Gal(a1-3)]Gal(b1-3)GlcNAc(b1-2)Man(a1-3)[Fuc(a1-2)[Gal(a1-3)]Gal(b1-3)GlcNAc(b1-2)Man(a1-6)]Man(b1-4)GlcNAc(b1-4)GlcNAc
# How it was run: as §1
# [4] = molecular target: Fuc(a1-2)[Gal(a1-3)]Gal(b1-4)[Fuc(a1-3)]Glc
# How it was run: as §1
# [5] = molecular target: Fuc(a1-2)[GalNAc(a1-3)]Gal(b1-3)GlcNAc(b1-3)GalNAc
# How it was run: as §1
# [6] = molecular target: Fuc(a1-2)[GalNAc(a1-3)]Gal(b1-4)GlcNAc(b1-2)Man(a1-3)[Fuc(a1-2)[GalNAc(a1-3)]Gal(b1-4)GlcNAc(b1-2)Man(a1-6)]Man(b1-4)GlcNAc(b1-4)GlcNAc
# How it was run: as §1
# Fuc(a1-3)GlcNAc = molecular target: Fuc(a1-3)GlcNAc
# How it was run: as §1
# [7] = molecular target: Fuc(a1-3)[Gal(b1-4)]GlcNAc(b1-3)Gal(b1-4)[Fuc(a1-3)]GlcNAc
# How it was run: as §1
# [8] = molecular target: Fuc(a1-3)[Gal(b1-4)]GlcNAc6S
# How it was run: as §1
# [9] = molecular target: Gal(a1-3)Gal(b1-4)GlcNAc(b1-2)Man(a1-3)[Gal(a1-3)Gal(b1-4)GlcNAc(b1-2)Man(a1-6)]Man(b1-4)GlcNAc(b1-4)GlcNAc
# How it was run: as §1
# [10] = molecular target: Gal(a1-3)Gal(b1-4)[Fuc(a1-3)]GlcNAc
# How it was run: as §1
# [11] = molecular target: Gal(a1-3)Gal(b1-4)[Fuc(a1-3)]GlcNAc(b1-2)Man(a1-3)[Gal(a1-3)Gal(b1-4)[Fuc(a1-3)]GlcNAc(b1-2)Man(a1-6)]Man(b1-4)GlcNAc(b1-4)GlcNAc
# How it was run: as §1
# Gal(a1-4)Gal(b1-4)Glc = molecular target: Gal(a1-4)Gal(b1-4)Glc
# How it was run: as §1
# Gal(b1-3)GlcNAc = molecular target: Gal(b1-3)GlcNAc
# How it was run: as §1
# [12] = molecular target: Gal(b1-3)GlcNAc(b1-2)Man(a1-3)[GlcNAc(b1-4)][Gal(b1-3)GlcNAc(b1-2)Man(a1-6)]Man(b1-4)GlcNAc(b1-4)GlcNAc
# How it was run: as §1
# [13] = molecular target: Gal(b1-4)GlcNAc(b1-3)Gal(b1-4)GlcNAc(b1-2)Man(a1-3)[Gal(b1-4)GlcNAc(b1-3)Gal(b1-4)GlcNAc(b1-2)Man(a1-6)]Man(b1-4)GlcNAc(b1-4)GlcNAc
# How it was run: as §1
# [14] = molecular target: Gal(b1-4)GlcNAc(b1-3)Gal(b1-4)GlcNAc(b1-3)Gal(b1-4)GlcNAc(b1-2)Man(a1-3)[Gal(b1-4)GlcNAc(b1-3)Gal(b1-4)GlcNAc(b1-3)Gal(b1-4)GlcNAc(b1-2)Man(a1-6)]Man(b1-4)GlcNAc(b1-4)GlcNAc
# How it was run: as §1
# [15] = molecular target: Gal(b1-4)GlcNAc(b1-3)Gal(b1-4)GlcNAc(b1-3)Gal(b1-4)GlcNAc(b1-3)Gal(b1-4)GlcNAc(b1-3)Gal(b1-4)GlcNAc(b1-2)Man(a1-3)[Gal(b1-4)GlcNAc(b1-3)Gal(b1-4)GlcNAc(b1-3)Gal(b1-4)GlcNAc(b1-3)Gal(b1-4)GlcNAc(b1-3)Gal(b1-4)GlcNAc(b1-2)Man(a1-6)]Man(b1-4)GlcNAc(b1-4)GlcNAc
# How it was run: as §1
# [16] = molecular target: Gal3S(b1-4)[Fuc(a1-3)]Glc6S
# How it was run: as §1
# [17] = molecular target: Gal3S(b1-4)[Fuc(a1-3)]GlcNAc
# How it was run: as §1
# Gal3S6S(b1-4)GlcNAc = molecular target: Gal3S6S(b1-4)GlcNAc
# How it was run: as §1
# Gal6S(b1-4)GlcNAc6S = molecular target: Gal6S(b1-4)GlcNAc6S
# How it was run: as §1
# GalNAc(b1-6)GalNAc = molecular target: GalNAc(b1-6)GalNAc
# How it was run: as §1
# [18] = molecular target: GlcNAc(a1-4)Gal(b1-4)GalNAc
# How it was run: as §1
# [19] = molecular target: GlcNAc(a1-4)Gal(b1-4)GlcNAc
# How it was run: as §1
# [20] = molecular target: GlcNAc(b1-2)Man(a1-3)[GlcNAc(b1-4)][GlcNAc(b1-2)Man(a1-6)]Man(b1-4)GlcNAc(b1-4)[Fuc(a1-6)]GlcNAc
# How it was run: as §1
# [21] = molecular target: GlcNAc(b1-3)Gal(b1-4)GlcNAc(b1-2)Man(a1-3)[GlcNAc(b1-3)Gal(b1-4)GlcNAc(b1-2)Man(a1-6)]Man(b1-4)GlcNAc(b1-4)[Fuc(a1-6)]GlcNAc
# How it was run: as §1
# [22] = molecular target: GlcNAc(b1-3)Gal(b1-4)GlcNAc(b1-3)Gal(b1-4)GlcNAc(b1-3)Gal(b1-4)GlcNAc(b1-2)Man(a1-3)[GlcNAc(b1-3)Gal(b1-4)GlcNAc(b1-3)Gal(b1-4)GlcNAc(b1-3)Gal(b1-4)GlcNAc(b1-2)Man(a1-6)]Man(b1-4)GlcNAc(b1-4)[Fuc(a1-6)]GlcNAc
# How it was run: as §1
# [23] = molecular target: GlcNAc(b1-3)Gal(b1-4)GlcNAc(b1-3)Gal(b1-4)GlcNAc(b1-3)Gal(b1-4)GlcNAc(b1-2)[GlcNAc(b1-3)Gal(b1-4)GlcNAc(b1-3)Gal(b1-4)GlcNAc(b1-3)Gal(b1-4)GlcNAc(b1-6)]Man(a1-6)[GlcNAc(b1-3)Gal(b1-4)GlcNAc(b1-3)Gal(b1-4)GlcNAc(b1-3)Gal(b1-4)GlcNAc(b1-2)Man(a1-3)]Man(b1-4)GlcNAc(b1-4)[Fuc(a1-6)]GlcNAc
# How it was run: as §1
# [24] = molecular target: Neu5Ac(a2-3)Gal(b1-3)GalNAc(b1-4)[Neu5Ac(a2-3)]Gal(b1-4)Glc
# How it was run: as §1
# [25] = molecular target: Neu5Ac(a2-3)Gal(b1-3)GalNAc(b1-4)[Neu5Ac(a2-8)Neu5Ac(a2-3)]Gal(b1-4)Glc
# How it was run: as §1
# [26] = molecular target: Neu5Ac(a2-3)Gal(b1-3)GlcNAc(b1-2)[Neu5Ac(a2-3)Gal(b1-3)GlcNAc(b1-4)]Man(a1-6)[Neu5Ac(a2-3)Gal(b1-3)GlcNAc(b1-2)Man(a1-3)]Man(b1-4)GlcNAc(b1-4)GlcNAc
# How it was run: as §1
# [27] = molecular target: Neu5Ac(a2-3)Gal(b1-4)GlcNAc(b1-3)Gal(b1-4)GlcNAc(b1-2)Man(a1-3)[Neu5Ac(a2-3)Gal(b1-4)GlcNAc(b1-3)Gal(b1-4)GlcNAc(b1-2)Man(a1-6)]Man(b1-4)GlcNAc(b1-4)GlcNAc
# How it was run: as §1
# [28] = molecular target: Neu5Ac(a2-3)Gal(b1-4)GlcNAc(b1-3)Gal(b1-4)GlcNAc(b1-3)Gal(b1-4)GlcNAc(b1-2)Man(a1-3)[Neu5Ac(a2-3)Gal(b1-4)GlcNAc(b1-3)Gal(b1-4)GlcNAc(b1-3)Gal(b1-4)GlcNAc(b1-2)Man(a1-6)]GalNAc
# How it was run: as §1
# [29] = molecular target: Neu5Ac(a2-3)Gal(b1-4)[Fuc(a1-3)]GlcNAc(b1-3)GalNAc
# How it was run: as §1
# [30] = molecular target: Neu5Ac(a2-3)[GalNAc(b1-4)]Gal(b1-4)Glc
# How it was run: as §1
# [31] = molecular target: Neu5Ac(a2-6)Gal(b1-4)GlcNAc(b1-2)[Neu5Ac(a2-6)Gal(b1-4)GlcNAc(b1-6)]Man(a1-6)[Neu5Ac(a2-6)Gal(b1-4)GlcNAc(b1-2)Man(a1-3)][GlcNAc(b1-4)]Man(b1-4)GlcNAc(b1-4)GlcNAc
# How it was run: as §1
# [32] = molecular target: Neu5Ac(a2-6)Gal(b1-4)GlcNAc(b1-3)Gal(b1-4)GlcNAc
# How it was run: as §1
# [33] = molecular target: Neu5Ac(a2-6)Gal(b1-4)GlcNAc(b1-3)Gal(b1-4)GlcNAc(b1-3)Gal(b1-4)GlcNAc(b1-2)Man(a1-3)[Neu5Ac(a2-6)Gal(b1-4)GlcNAc(b1-3)Gal(b1-4)GlcNAc(b1-3)Gal(b1-4)GlcNAc(b1-2)Man(a1-6)]GalNAc
# How it was run: as §1
# [34] = molecular target: Neu5Ac(a2-6)Gal(b1-4)GlcNAc(b1-3)Gal(b1-4)GlcNAc(b1-3)[Neu5Ac(a2-6)Gal(b1-4)GlcNAc(b1-3)Gal(b1-4)GlcNAc(b1-6)]GalNAc
# How it was run: as §1
# [35] = molecular target: Neu5Ac(a2-6)Gal(b1-4)GlcNAc(b1-3)Gal(b1-4)[Fuc(a1-3)]GlcNAc(b1-3)Gal(b1-4)[Fuc(a1-3)]GlcNAc
# How it was run: as §1
# [36] = molecular target: Neu5Ac(a2-8)Neu5Ac(a2-3)Gal(b1-4)Glc
# How it was run: as §1
# [37] = molecular target: Neu5Ac(a2-8)Neu5Ac(a2-3)[GalNAc(b1-4)]Gal(b1-4)Glc
# How it was run: as §1
binder,measurement,setting,value
Clec49 (Caenorhabditis elegans) (protein) MTRLTLLLFGLLGAATAQTCNTGGIYNEQFNRCYQYFTAPAQFSFAEQQCNLLGGHLASVQNGQENALLQSNAANSFKRSNYSDYWIGATDLETSGTWKWTDPSVTFDYSNWQLGEPQSGSDCAIQDKGDGTWSAIGCTSYRPYVCVTPVIMTATCPPITTPIPTTCPTPAPCPIKQCVPSCDQGWTYFSPTDFCYRVYHGEKFNDAEASCVLLGGHLASIHSLTENTFVNNIASCGIKEGKYEHLAWIGMRKVGQDWVWTDGTPSDYFNWAPKQPDNPKKELCVQTAPDLSHDKWYENWNNLECNEVMRAYICKKASIHN,glycan array binding signal (z-score),[1],6.67
same,glycan array binding signal (z-score),[2],0.061
same,glycan array binding signal (z-score),[3],2.31
same,glycan array binding signal (z-score),[4],-0.454
same,glycan array binding signal (z-score),[5],4.18
same,glycan array binding signal (z-score),[6],0.062
same,glycan array binding signal (z-score),Fuc(a1-3)GlcNAc,-0.399
same,glycan array binding signal (z-score),[7],0.226
same,glycan array binding signal (z-score),[8],-0.462
same,glycan array binding signal (z-score),[9],0.541
same,glycan array binding signal (z-score),[10],0.246
same,glycan array binding signal (z-score),[11],2.45
same,glycan array binding signal (z-score),Gal(a1-4)Gal(b1-4)Glc,-0.394
same,glycan array binding signal (z-score),Gal(b1-3)GlcNAc,-0.244
same,glycan array binding signal (z-score),[12],3.15
same,glycan array binding signal (z-score),[13],2.54
same,glycan array binding signal (z-score),[14],2.57
same,glycan array binding signal (z-score),[15],0.133
same,glycan array binding signal (z-score),[16],-0.488
same,glycan array binding signal (z-score),[17],-0.647
same,glycan array binding signal (z-score),Gal3S6S(b1-4)GlcNAc,-0.612
same,glycan array binding signal (z-score),Gal6S(b1-4)GlcNAc6S,0.322
same,glycan array binding signal (z-score),GalNAc(b1-6)GalNAc,-0.155
same,glycan array binding signal (z-score),[18],-0.484
same,glycan array binding signal (z-score),[19],-0.068
same,glycan array binding signal (z-score),[20],0.223
same,glycan array binding signal (z-score),[21],0.489
same,glycan array binding signal (z-score),[22],-0.119
same,glycan array binding signal (z-score),[23],0.571
same,glycan array binding signal (z-score),[24],1.48
same,glycan array binding signal (z-score),[25],-0.511
same,glycan array binding signal (z-score),[26],3.69
same,glycan array binding signal (z-score),[27],2.19
same,glycan array binding signal (z-score),[28],5.23
same,glycan array binding signal (z-score),[29],14.5
same,glycan array binding signal (z-score),[30],-0.075
same,glycan array binding signal (z-score),[31],0.372
same,glycan array binding signal (z-score),[32],-0.634
same,glycan array binding signal (z-score),[33],0.32
same,glycan array binding signal (z-score),[34],2.58
same,glycan array binding signal (z-score),[35],0.181
same,glycan array binding signal (z-score),[36],-0.326
same,glycan array binding signal (z-score),[37],-0.424
